These results are taken from ChEMBL document CHEMBL3988442, “University of Dundee, Small-Polar-MMV Screening Library” (2021).

Screen size: about 48,000 compounds; about 13,000 (27%) showed an effect of 50% or more. Some of the results follow.

The experiment has as its system Wolbachia pipientis. Description: Anti-Wolbachia Cell-Based Screen. As to conditions: 5 µM. The experiment is classed as functional. Further details: scale not given: in the data most compounds retested in dose-response had high values.
As to `CCNCCc1nc2cc(F)ccc2[nH]1.Cl`, the “Percent Effect” value is on record as -10.45%.
The same measure for `O=C(Cc1ccc(O)c(F)c1)N1CCN(CC2CC2)[C@@H]2CS(=O)(=O)C[C@@H]21`: -17.2%; for `CC(C)(C)n1cc(C2=CCN(CCNC(N)=O)CC2)cn1`: -16.31%.
For the compound `O=C(c1cccnc1-n1cncn1)N1CCC(Nc2ccccc2)CC1`, the “Percent Effect” value is given as 0.1986%.
The same measure for `Cc1cc(CN2CC[C@]3(C[C@@H](OCC(=O)N(C)C)CO3)C2)no1.O=C(O)C(F)(F)F`: 25.8%.
As to `c1cnc(N2CCOCC3(CNCCO3)C2)nc1` (stereo not drawn), the “Percent Effect” value is -30.03%.
As for `Cc1cc(C)c(CNc2cnc3ccccc3n2)c(=O)[nH]1`, the “Percent Effect” value is reported as 10.07%.
The same measure for `COCCCNC(=O)c1cn(C(C)(C)C)c2ncccc12`: 120.5%; for `CN(C)C(=O)COC[C@@]12CCC[C@@H]1CNC2.O=C(O)C(F)(F)F`: -7.185%; for `Cl.Cl.c1ccc(COC[C@H]2CCC[C@@]23CNCCO3)nc1`: 88.66%.
On to `Cc1csc([C@H]2C[C@H]3CN(Cc4cc(C)on4)CC[C@@H]3O2)n1.O=C(O)C(F)(F)F`, for which the “Percent Effect” value was determined as 122.4%.
As to `CC(C)(C)n1cc(C2=CCN(CCc3ccccn3)CC2)cn1`, the “Percent Effect” value came out at 15.47%.
The same measure for `O=C(O)C(F)(F)F.c1cnc(N2CCCC3(CCN(CC4CCC4)C3)C2)nc1` (stereo not drawn): -2.816%; for `c1ccc2c(c1)CCC21CN(CCc2ccncc2)CCO1` (stereo not drawn): -6.517%; for `Cc1cc(CN2CC[C@H]3C[C@H](c4nc(C5CC5)cs4)O[C@@H]3C2)no1`: 106.7%.
As for `O=C(Nc1ccc(Cn2cccn2)cc1)N1CCC2(CC1)OCCO2`, the “Percent Effect” value is listed as -11.32%.
Under `COc1c(CNCCc2c[nH]c3ccccc23)c(C(C)C)nn1C` stands 95.04%.
Under `Cc1noc(C)c1CN1C[C@@H]2C[C@H](C(=O)NCC3CC3)N(C)[C@@H]2C1.O=C(O)C(F)(F)F.O=C(O)C(F)(F)F` stands 97.39%.
Under `COc1ccc(-n2nnnc2C2(NCc3ccco3)CCCCC2)cc1` stands 77.41%; under `CCN1C[C@H]2N(c3ncccn3)CCC[C@@]2(C(=O)NCC2CC2)C1`, 121.2%; under `CCCn1cc(C(=O)NCC(=O)NC2CC2)c(C)n1`, 8.869%.
As for `CO[C@@H]1CC[C@H]2[C@H]1OCCN2CC1CCOCC1.O=C(O)C(F)(F)F`, the “Percent Effect” value is recorded as 4.293%.
The same measure for `COCC1CC2(CCN(CC3CC3)CC2)CN1Cc1ccccn1.O=C(O)C(F)(F)F.O=C(O)C(F)(F)F` (stereo not drawn): 83.44%; for `Cc1ccc(CN2CC[C@@H]3[C@@H]2CCN3C(=O)Cc2cccs2)o1.O=C(O)C(F)(F)F`: 90.39%.
For the compound `c1cnc(NC[C@H]2OC[C@@H]3CCN(Cc4ccncc4)C[C@@H]32)nc1`, the “Percent Effect” value is 115%.
Under `CCN1CCOCC2(CCCN(C(=O)c3ccncc3F)C2)C1.O=C(O)C(F)(F)F` (stereo not drawn) stands 92.47%; under `Cc1cc(C(=O)N[C@H]2COC[C@@H]2N2CCOCC2)c2ccc(F)cc2n1`, -11.09%.
The same measure for `Cc1ccc(OCC(=O)N2CCN[C@H]3CS(=O)(=O)C[C@H]32)cn1`: -8.198%; for `O=C(O)C(F)(F)F.O=C(O)C(F)(F)F.O=C(O)C(F)(F)F.c1cncc(CN2CCO[C@@H]3CN(Cc4ccoc4)CC[C@@H]3C2)c1`: -22.75%.
In the case of `CCN(CC)C[C@H]1CN2CC[C@H]1C[C@@H]2CNC(=O)Nc1ccsc1`, the “Percent Effect” value is reported as 12.78%.
The same measure for `O=C(Cc1ccccc1)N1CCN(Cc2noc(C3CC3)n2)CC1`: 0.1776%.
As to `Cc1ccc2nc(C)cc(C(=O)N[C@H]3COC[C@@H]3N3CCOCC3)c2c1`, the “Percent Effect” value came out at -2.538%.
With `Cc1ccc(C(=O)N2C[C@H](N3CCOCC3)[C@@H]3OCCC[C@@H]32)cn1.O=C(O)C(F)(F)F.O=C(O)C(F)(F)F`, the “Percent Effect” value was found to be 103.6%.
Regarding `Cc1cc(CN2CC[C@H]3OCC[C@@]3(C(=O)N3CCOCC3)C2)no1`, the “Percent Effect” value is reported as 107.8%.
With `Cc1noc(C)c1CN1C[C@H]2CNC[C@H]2C1`, the “Percent Effect” value is given as 94.55%.
As for `O=C(O)C(F)(F)F.c1ccc(-c2ncc3c(n2)C2(CCN(CC4CC4)C2)COC3)cc1` (stereo not drawn), the “Percent Effect” value is 6.483%.
The same measure for `COC[C@@H]1CCC[C@]12CN(Cc1cccc(C)n1)CCO2.O=C(O)C(F)(F)F.O=C(O)C(F)(F)F`: 6.622%.
Under `O=C(C1CCCO1)N1CCC2(CC1)CNCCO2` (stereo not drawn) stands -5.383%.
For the compound `COc1ccc(Cl)cc1CC(=O)N1CCN(CC(C)(C)O)CC1`, the “Percent Effect” value was determined as 104.9%.
Under `COCCN1C[C@@H](C)[C@@]2(COCCN(C(=O)c3ccccn3)C2)C1.O=C(O)C(F)(F)F.O=C(O)C(F)(F)F` stands -2.288%; under `Cc1noc(C)c1CN1CCOC2(CCCN(c3nncs3)C2)C1.O=C(O)C(F)(F)F` (stereo not drawn), -6.2%.
Under `CC(C)=CCN1C[C@H]2CC[C@@H]1CN(Cc1cc(=O)[nH]c(=O)[nH]1)C2` stands 7.172%; under `CC[C@H](C)[C@@H](CO)NC(C)Cc1ccc(Cl)cc1` (stereo partly drawn), 125.5%.
In the case of `N#Cc1cccc(N2CCOC3(CNCCOC3)C2)n1` (stereo not drawn), the “Percent Effect” value is on record as -42.42%.
Regarding `Cc1nc(C)c(CC(=O)N2C[C@@H]3CC[C@H](C2)N(CC2CC2)C3)s1`, the “Percent Effect” value was found to be 5.812%.
The same measure for `Cc1cc(CC(=O)N2CCN(CC(C)C)[C@@H]3CS(=O)(=O)C[C@@H]32)ccc1F`: -16.98%; for `CN1C[C@H](NC(=O)c2cscn2)[C@@H]2OCCC[C@@H]21.O=C(O)C(F)(F)F`: 111.9%.
Under `CCS(=O)(=O)N[C@@H]1CN(Cc2cc(C)on2)C[C@@H]2CCCO[C@@H]21.O=C(O)C(F)(F)F` stands -1.229%.
For `CCCNC1(c2ccc(Cl)cc2)CCOCC1`, the “Percent Effect” value was -6.475%.
For `O=C(CC1CCCC1)N1C[C@@H]2C[C@H]1CN2`, the “Percent Effect” value is -37.69%.
On to `O=C1CSC(c2cccs2)c2cnn(C3CCCC3)c2N1` (stereo not drawn), for which the “Percent Effect” value was 10.18%.
The same measure for `COc1cccc([C@@H]2CCN(Cc3ccc4ccccc4n3)C[C@H]2O)c1`: -2.697%; for `Cc1cccc(CO[C@@H]2C[C@H]3CN(c4ncccn4)CCN3C2)n1.O=C(O)C(F)(F)F.O=C(O)C(F)(F)F.O=C(O)C(F)(F)F`: -11.39%.
